Hits are enriched below; roughly 3.2% of the tested compounds scored in any of these assays.
H9c2 protect = cardioprotection against H2O2-induced cell death, primary screen, uHTS, H9c2 cells, ATPLite luminescence. H9c2 cardiomyocytes, H2O2 injury protection, 2 h. protection from H2O2 cell death, % at 20 µM. actives 0.63% (n = 360,000). AID 588492, 2011;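 active means compounds giving at least 50% protection of heart cells from peroxide-induced death in the single-dose screen, raw or plate-pattern-corrected value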
aDG glyco up = activators of alpha-DG glycosylation, primary screen, uHTS, Pro5-aDG cells, AlphaScreen | alpha-DG glycosylation AlphaScreen (IIH6); 0% Pro5, 100% B10-LARGE cell signal | activation, % at 10 µM | actives 0.22% (n = 360,000);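 active means activation of at least 8% versus controls, or a plate z-score of at least 8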;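 further: Pro5 are CHO cells carrying HIG-tagged alpha-DG that lacks glycosylation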
PfGluPho inh = PfG6PD enzyme inhibitors, primary screen, biochemical, fluorescence intensity, uHTS; glucose-6-phosphate dehydrogenase-6-phosphogluconolactonase (Plasmodium falciparum 3D7); PfGluPho enzyme, NADPH resazurin-diaphorase fluorescence; inhibition, % at 20 µM; actives 0.78% (n = 350,000); AID 504690, 2011;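 active means inhibition reaching at least a set limit at 20 µM in the primary screen, cut at about 59% in these data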
CRFBP-R2 agonist = agonists of CRF-BP/CRF-R2 complex, primary screen, cell-based, HEK293, calcium dye fluorescence, uHTS; actives 0.46% (n = 350,000); calcium dye fluorescence (FLIPR); percent of saturating CRF peptide response; activation, % at 13.2 µM; CRF-binding protein / CRF receptor 2 complex (human);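 active means activation of at least 50%, plus an integration ratio under a set limit after plate pattern correction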
CRFR2-BP antag = antagonists of CRF-BP/CRF-R2 complex, primary screen, cell-based, HEK293, calcium dye fluorescence, uHTS; CRF-induced calcium fluorescence; inhibition, % at 11.8 µM; actives 0.59% (n = 350,000); AID 588475, 2011;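 active means inhibition of the ligand-induced calcium signal above about 50% at the single tested concentration, limit read from the data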
FAS-TE inh = FAS thioesterase domain inhibitors, primary screen, biochemical, fluorescence intensity, uHTS. recombinant FAS-TE, OMFH fluorogenic substrate, fluorescence endpoint. inhibition, % at 15 µM. actives 0.67% (n = 360,000). AID 602261, 2012;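 active means compounds whose normalised, plate-corrected inhibition of enzyme fluorescence in the single-dose primary screen is 50% or more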
Target sequence (P49327 whole entry, looked up, the tested form may be a part): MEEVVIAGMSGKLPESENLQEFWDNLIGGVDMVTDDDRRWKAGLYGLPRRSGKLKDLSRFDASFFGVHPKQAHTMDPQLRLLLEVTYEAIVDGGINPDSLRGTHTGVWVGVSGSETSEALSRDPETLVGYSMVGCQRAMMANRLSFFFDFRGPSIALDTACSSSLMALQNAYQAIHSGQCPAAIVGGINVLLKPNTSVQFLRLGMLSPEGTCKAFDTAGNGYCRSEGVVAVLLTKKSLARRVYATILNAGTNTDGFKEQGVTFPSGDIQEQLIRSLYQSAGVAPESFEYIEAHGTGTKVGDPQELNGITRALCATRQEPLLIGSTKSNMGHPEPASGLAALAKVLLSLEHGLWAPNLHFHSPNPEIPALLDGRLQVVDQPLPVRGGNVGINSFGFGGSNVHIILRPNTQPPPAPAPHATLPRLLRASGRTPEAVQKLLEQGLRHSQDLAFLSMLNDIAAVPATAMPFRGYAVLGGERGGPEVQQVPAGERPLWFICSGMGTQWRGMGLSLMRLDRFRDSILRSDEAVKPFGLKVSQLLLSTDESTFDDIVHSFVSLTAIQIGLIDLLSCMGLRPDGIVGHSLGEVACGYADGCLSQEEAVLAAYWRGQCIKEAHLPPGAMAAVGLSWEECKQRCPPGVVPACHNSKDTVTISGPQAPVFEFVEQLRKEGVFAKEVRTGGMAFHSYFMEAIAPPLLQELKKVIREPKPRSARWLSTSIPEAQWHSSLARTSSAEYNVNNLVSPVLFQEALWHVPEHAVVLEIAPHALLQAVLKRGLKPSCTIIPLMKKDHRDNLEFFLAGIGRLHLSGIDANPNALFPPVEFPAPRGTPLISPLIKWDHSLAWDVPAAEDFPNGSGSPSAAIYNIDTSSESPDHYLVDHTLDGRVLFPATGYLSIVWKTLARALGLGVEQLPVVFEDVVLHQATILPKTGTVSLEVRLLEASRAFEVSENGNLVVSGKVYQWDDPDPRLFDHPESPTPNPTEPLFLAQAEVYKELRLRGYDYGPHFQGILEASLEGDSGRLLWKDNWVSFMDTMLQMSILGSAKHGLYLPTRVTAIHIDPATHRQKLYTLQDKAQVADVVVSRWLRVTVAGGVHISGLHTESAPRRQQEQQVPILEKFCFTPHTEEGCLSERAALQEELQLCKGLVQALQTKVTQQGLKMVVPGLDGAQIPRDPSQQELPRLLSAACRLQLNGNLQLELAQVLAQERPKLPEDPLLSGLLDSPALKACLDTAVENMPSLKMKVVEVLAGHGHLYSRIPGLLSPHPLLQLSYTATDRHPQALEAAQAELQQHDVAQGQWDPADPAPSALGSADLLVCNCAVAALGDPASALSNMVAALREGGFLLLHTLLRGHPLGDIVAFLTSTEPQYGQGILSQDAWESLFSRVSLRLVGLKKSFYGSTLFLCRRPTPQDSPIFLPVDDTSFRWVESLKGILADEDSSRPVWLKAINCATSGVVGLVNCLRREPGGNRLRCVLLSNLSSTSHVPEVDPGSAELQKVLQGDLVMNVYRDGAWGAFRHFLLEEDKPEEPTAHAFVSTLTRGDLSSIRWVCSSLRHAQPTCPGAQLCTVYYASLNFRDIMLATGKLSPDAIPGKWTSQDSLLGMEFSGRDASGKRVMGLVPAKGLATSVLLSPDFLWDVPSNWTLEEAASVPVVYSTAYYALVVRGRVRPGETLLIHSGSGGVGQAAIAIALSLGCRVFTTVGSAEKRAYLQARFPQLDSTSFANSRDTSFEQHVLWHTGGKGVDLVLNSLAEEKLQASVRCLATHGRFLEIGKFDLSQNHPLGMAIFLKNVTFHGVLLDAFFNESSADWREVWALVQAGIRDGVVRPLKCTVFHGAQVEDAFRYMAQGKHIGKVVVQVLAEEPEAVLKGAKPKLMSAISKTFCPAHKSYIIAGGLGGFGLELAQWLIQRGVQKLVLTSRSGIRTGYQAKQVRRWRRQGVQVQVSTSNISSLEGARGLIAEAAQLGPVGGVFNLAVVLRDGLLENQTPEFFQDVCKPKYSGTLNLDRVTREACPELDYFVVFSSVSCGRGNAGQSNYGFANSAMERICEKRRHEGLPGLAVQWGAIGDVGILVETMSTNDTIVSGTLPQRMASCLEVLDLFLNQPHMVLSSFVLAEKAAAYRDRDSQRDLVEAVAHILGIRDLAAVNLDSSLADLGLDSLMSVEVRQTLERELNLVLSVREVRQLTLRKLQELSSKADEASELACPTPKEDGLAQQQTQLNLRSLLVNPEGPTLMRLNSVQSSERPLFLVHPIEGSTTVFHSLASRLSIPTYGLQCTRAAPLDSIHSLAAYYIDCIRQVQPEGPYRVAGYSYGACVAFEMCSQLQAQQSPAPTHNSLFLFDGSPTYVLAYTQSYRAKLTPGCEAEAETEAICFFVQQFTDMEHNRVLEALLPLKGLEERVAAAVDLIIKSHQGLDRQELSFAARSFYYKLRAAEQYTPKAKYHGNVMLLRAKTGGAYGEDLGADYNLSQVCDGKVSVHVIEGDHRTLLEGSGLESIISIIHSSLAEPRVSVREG
PfGluPho conf = PfG6PD inhibitors, hit retest, confirmation, biochemical, fluorescence intensity, single concentration. recombinant PfGluPho, NADPH-diaphorase-resazurin fluorescence. AID 504753, 2011. inhibition, % at 20 µM. actives 34% (n = 2,400). shares compounds with PfGluPho inh;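 active means inhibition of at least 50% at 20 µM in any single replicate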
Diaphorase 10uM = diaphorase inhibitors and chemical oxidizers, confirmation, counter-screen for P. falciparum G6PD inhibitor project, biochemical, fluorescence intensity, 10 µM NADPH; actives 39% (n = 820); inhibition, % at 20 µM; diaphorase-coupled resazurin reduction, NADPH 10 uM; shares compounds with PfGluPho inh; AID 504862, 2011;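 active means average inhibition reaching 50% or more with the compound at 20 µM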;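 further: resorufin red fluorescence formed as diaphorase reduces resazurin using NADPH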
Diaph ctr 30uM = diaphorase inhibitors and chemical oxidizers, confirmation, counter-screen for P. falciparum G6PD inhibitor project, biochemical, fluorescence intensity, 30 µM NADPH. shares compounds with PfGluPho inh. Diaphorase/resazurin coupled assay, resorufin fluorescence. inhibition, % at 20 µM. actives 29% (n = 820). AID 504863, 2011;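 active means inhibition averaging 50% or more, tested at 20 µM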
Large screens that a line does not name were inactive (follow-up assays come after a bar, where shown).

CCC1(CC)NC(=O)N(CC(=O)OCC(=O)Nc2ccccc2OC(F)F)C1=O	none
CCOC(=O)C(=CNc1ccc(N2CCCCC2)c(S(=O)(=O)Nc2ccccc2OC)c1)C(=O)OCC	PfGluPho inh 64.7 | PfGluPho conf inactive
COc1ccc(C(=O)Nc2nnc(S(=O)(=O)N(C)Cc3ccccc3)s2)cc1	PfGluPho inh 71.2 | PfGluPho conf inactive
O=[N+]([O-])c1ccc(S(=O)(=O)Nc2ccc(-c3ccc(N4CCCC4)nn3)cc2)cc1	none
CCOC(=O)c1cnc(Nc2nc3ccccc3o2)nc1C	none
CCOC(=O)c1ccc(NC(=O)c2cc3ccccc3o2)cc1	PfGluPho inh 67 | PfGluPho conf inactive
COC(=O)CCCC1=CC2=CC(=O)C(C)(OC(=O)c3cccs3)C(=O)C2=CN1Cc1ccco1 (stereo unspecified)	PfGluPho inh 73 | PfGluPho conf inactive
CC(=O)N(c1ccc2oc(=O)sc2c1)S(=O)(=O)c1ccccc1	none
O=C(COC(=O)C12CC3CC(CC(O)(C3)C1)C2)Nc1ccc(Cl)cc1F	none
CCN1CCN(c2ccc(S(=O)(=O)N3CCCCC3)cc2NC(=O)/C=C/c2ccc(F)cc2)CC1	none
C/C(=N\NC(=O)C(C)Sc1ccccc1)C(C)(C)C (stereo unspecified)	none
O=[N+]([O-])c1cccc(-c2ccc(C(=S)N3CCOCC3)o2)c1	none
COCCn1c(Cc2cccn2C)nnc1SCC(=O)NCc1ccc2c(c1)OCO2	none
CC(Sc1ccccc1)C(=O)N/N=C/c1ccccc1 (stereo unspecified)	PfGluPho inh 77 | PfGluPho conf inactive
CCOC(=O)Nc1ccc(OC(=O)Oc2ccc(NC(=O)OCC)cc2)cc1	none
O=c1[nH]nc(-c2ccc([N+](=O)[O-])o2)c(=O)[nH]1	none
COc1ccc(-c2cc(C(=O)N/N=C(\C)c3cccnc3)c3ccccc3n2)c(OC)c1	none
Cc1ccc(S(=O)(=O)Nc2ccccc2N=Cc2ccc([N+](=O)[O-])cc2[N+](=O)[O-])cc1	PfGluPho inh 83.7 | PfGluPho conf inactive
O=C(Nc1ccc(Cl)cc1)c1ccc(-n2cncn2)c([N+](=O)[O-])c1	PfGluPho inh 84 | PfGluPho conf inactive
C=CCc1c(C)[nH]c2c(OC)cccc2c1=S	PfGluPho inh 62 | PfGluPho conf inactive
O=C(Nc1cccc(Br)c1)c1cc2ccccc2o1	PfGluPho inh 97 | PfGluPho conf inactive
Nc1cc(S(=O)(=O)Nc2cc(Cl)ccc2Cl)ccc1N1CCOCC1	PfGluPho inh 61 | PfGluPho conf inactive
O=C(NC1CC1(c1ccccc1)c1ccccc1)c1ccccc1 (stereo unspecified)	PfGluPho inh 77 | PfGluPho conf inactive
Nc1cc(N)c(OCC(F)(F)F)cc1OCC(F)(F)F	PfGluPho inh 99 | PfGluPho conf 94 | Diaphorase 10uM inactive | Diaph ctr 30uM inactive
O=C1N=C(c2ccccc2)S/C1=C\c1cccs1	PfGluPho inh 63 | PfGluPho conf inactive
COc1ccc(NC(=O)c2nc3ccccc3s2)cc1	PfGluPho inh 79 | PfGluPho conf inactive
CCOC(=O)c1c(C)[nH]c(C)c1C(=O)COC(=O)c1cc2ccccc2cc1O	PfGluPho inh 103.0 | PfGluPho conf inactive
CCCCn1[nH]c(-c2ccccc2)cc1=O	none
CC(C)c1ccccc1-n1c(SCc2cc(=O)oc3ccc4ccccc4c23)nnc1-c1cccnc1	PfGluPho inh 61 | PfGluPho conf inactive
O=S(=O)(Nc1ccccc1N1CCOCC1)c1ccc(Cl)cc1	PfGluPho inh 70 | PfGluPho conf inactive
CCOC1=C2[C@@H](CN(S(=O)(=O)c3ccc(C)cc3)[C@H]2c2cccs2)[C@H]2C(=O)N(c3ccccc3)C(=O)[C@H]2C1	none (no result: PfGluPho inh, CRFBP-R2 agonist, CRFR2-BP antag)
COc1ccc(NC(=O)c2cc3ccccn3n2)cc1	PfGluPho inh 64 | PfGluPho conf inactive
Clc1ccc2nc(-c3ccccc3)cn2c1	PfGluPho inh 64.4 | PfGluPho conf inactive
Cc1nn(C(C)C(=O)NC(C)CCc2ccccc2)c(=O)c2cc3occc3n12 (stereo unspecified)	none
Oc1c(Br)cc(Br)cc1C=Nc1cccc2ncccc12	H9c2 protect 64 | PfGluPho conf inactive
COc1ccc(C2=NN(C(=O)CCC(=O)O)C(c3ccc(OC)c(OC)c3)C2)cc1 (stereo unspecified)	none
CCOC(=O)Cc1csc(-n2sc3ccccc3c2=O)n1	PfGluPho inh 124 | PfGluPho conf 81 | Diaphorase 10uM inactive | Diaph ctr 30uM inactive
Oc1cc(CNCc2ccccc2)c(O)cc1CNCc1ccccc1	PfGluPho inh 70 | PfGluPho conf 49 | Diaphorase 10uM inactive | Diaph ctr 30uM inactive
Cc1nc2cc(NC(=O)c3ccc(Br)s3)ccc2s1	PfGluPho inh 67 | PfGluPho conf inactive
Cc1ccc(SCCC(=O)N/N=C/c2cccnc2)cc1	PfGluPho inh 74 | PfGluPho conf 67 | Diaphorase 10uM 80 | Diaph ctr 30uM 66
Cc1cccc(C(=O)Nc2ccc(C(=O)c3ccncc3)cc2)c1	PfGluPho inh 64 | PfGluPho conf inactive
O=C(Nc1ccc(N2CCOCC2)c(Cl)c1)c1ccc(F)cc1	PfGluPho inh 94 | PfGluPho conf inactive
CC(=O)c1cccc(CN2CCN(Cc3ccccc3)C(CCO)C2)c1 (stereo unspecified)	none
CC1CCCC(C)N1C(=O)COC(=O)CSc1ccc([N+](=O)[O-])cc1 (stereo unspecified)	PfGluPho inh 64 | PfGluPho conf inactive
C=CCn1c(SCC(=O)N(C)CC(=O)Nc2ccc(C)cc2)nnc1-c1ccncc1	none
C=CCN1C=C2C(=O)C(C)(OC(=O)CCC(=O)OC)C(=O)C(Br)=C2C=C1c1ccc(OC)cc1 (stereo unspecified)	PfGluPho inh 86 | PfGluPho conf 55 | Diaphorase 10uM inactive | Diaph ctr 30uM inactive

Source: PubChem
